Compound activity as filed in PubChem.
KCNH2 3.1 block: blocks the human KCNH2 3.1 channel isoform. U2OS KCNH2 3.1, thallium flux FluxOr; active compounds read low. activity change, % (tested at about 1.8 µM). 340,000 compounds, 0.95% hits;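 active = maximum activity change below -70%; inconclusive = maximum activity change from -70% to -50%; inactive = maximum activity change above -50%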;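 note: thallium influx rate constant from kinetic fluorescence after stimulation buffer; % is set by controls: 0 for no effect and ±100 for the full control effect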
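Steps: virus added to U2OS suspension (4 h, RT, dark); medium with 10% FBS added, cells plated, 37 C overnight; FluxOr/Red40 loading buffer 45 min RT; stimulation buffer, 2 min kinetic read; rate constant normalized.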
S-ASM inh: blocks human secretory acid sphingomyelinase; P17405; placental ASM, HMU-PC fluorogenic substrate, 60 min; Potency, µM (titrated, usually from 57.5 µM), for inactives: at the highest dose activity change, negative = inhibition, usual class: inhibitors; 340,000 compounds, 0.006% hits; note: potency is the fitted concentration of half-maximal effect
Target sequence (P17405 47-631 limits assumed): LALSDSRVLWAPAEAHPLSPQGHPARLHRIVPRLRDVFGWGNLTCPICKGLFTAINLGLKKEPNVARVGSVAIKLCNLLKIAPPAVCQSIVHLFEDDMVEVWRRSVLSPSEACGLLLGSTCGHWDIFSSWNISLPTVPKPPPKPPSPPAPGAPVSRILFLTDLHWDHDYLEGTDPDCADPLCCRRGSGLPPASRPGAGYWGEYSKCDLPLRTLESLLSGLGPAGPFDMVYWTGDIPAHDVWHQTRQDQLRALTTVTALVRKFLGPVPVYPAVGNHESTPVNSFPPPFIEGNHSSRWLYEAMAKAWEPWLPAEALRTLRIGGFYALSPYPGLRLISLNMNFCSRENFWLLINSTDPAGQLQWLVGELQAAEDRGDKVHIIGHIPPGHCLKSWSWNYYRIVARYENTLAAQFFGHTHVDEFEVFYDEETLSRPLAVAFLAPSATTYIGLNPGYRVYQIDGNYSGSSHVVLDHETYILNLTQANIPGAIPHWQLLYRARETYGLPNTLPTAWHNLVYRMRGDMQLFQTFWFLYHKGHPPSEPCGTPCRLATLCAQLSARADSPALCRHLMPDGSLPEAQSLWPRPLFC
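qHTS format. ASM enzyme prepared from human placenta hydrolyses the fluorogenic substrate HMU-PC0 (9 uM final) over 60 min at 37 °C after a 10 min compound preincubation.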
p53 reactivator: restores transcriptional activity of mutant p53; H1299 p53-A138V BP100-luciferase reporter, luminescence, 24 h; Potency, µM (series often up to 92.2 µM), without a hit: at the top dose activity change, positive = activation, usual class: activators; 320,000 compounds, 0.063% hits; AID 504706; note: potency is the fitted concentration of half-maximal effect; % of control where 0% means no effect; nearly all actives have a fitted effect of over 45% in size
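H1299 (p53-null), stable ts p53-A138V + BP100-Luc; 1000 cells/well, Opti-MEM/10% FBS; cpd 4 pt, 1:5; 24 h, 37 deg C, 5% CO2; detection reagent 10 min RT; luminescence.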
MmCpn inh: blocks the Methanococcus maripaludis chaperonin Mm-Cpn. purified Mm-Cpn ATPase, ADP Transcreener TR-FRET. Potency, µM (top dose mostly 76.9 µM), for the others: at the highest dose activity, negative = inhibition, actives largely listed as inhibitors. 330,000 compounds, 0.031% hits. AID 504842; note: potency is the fitted concentration of half-maximal effect; % is set by controls: 0 for no effect and ±100 for the full control effect; nearly all actives have a fitted effect of over 80% in size
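Reaction buffer contained 30 mM Tris pH 7.4, 100 mM KCl, 5 mM MgCl2 and 1 mM DTT. Mm-CPN (25 nM final) hydrolysed 10 uM ATP over 30 min at 37°C; ADP was read by HTRF.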
uPA generation: inhibitors of cell surface uPA generation; cell surface uPA generation assay, qHTS; Potency, µM (doses to about 38.3 µM), inactives show at the highest dose activity change, negative = inhibition, hits mostly inhibitors; 330,000 compounds, 0.31% hits; active = well fitted inhibition curve with a large enough effect; inconclusive = small, poorly fitted or top-dose-only effect; inactive = no such curve, though single readings can be large or run the other way; tested in mouse RAW 264.7 cells; note: potency is the fitted concentration of half-maximal effect; % is set by controls: 0 for no effect and ±100 for the full control effect; nearly all actives have a fitted effect of over 55% in size
KCNH2 WT inh: blocks the wildtype human KCNH2 potassium channel; U2OS, BacMam KCNH2, thallium flux FluxOr; active compounds read low; activity change, % at 1.84 µM; 340,000 compounds, 0.37% hits;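 active = maximum activity change below -70%; inconclusive = maximum activity change between -70% and -50%; inactive = maximum activity change above -50%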; note: % is set by controls: 0 for no effect and ±100 for the full control effect
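U2OS cells were transduced with wild-type KCNH2 virus (2.03 x 10^8 / mL) for 4 h at room temperature, then cultured overnight at 37 C. Thallium flux was read with FluxOr dye. Rate constants were normalized to DMSO controls.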
Starred values were filed as active, the others as inactive; i = inactive; ? = inconclusive; . = not tested or not shown; ! = not active in a repeat; [ ] = dose if it differs, or a comment. Sampled rows, rich in hits. Any-hit rate of the full collection: about 1.4%. Unless noted, calls come from the whole dose curve; as a rule, active = well fitted curve in the direction sought with a large enough effect; inconclusive = small, poorly fitted or top-dose-only effect, or another doubt; inactive = no such curve, though single readings can be large; an effect the other way counts as inactive or inconclusive.

SMILES	KCNH2 3.1 block	S-ASM inh	p53 reactivator	MmCpn inh	uPA generation	KCNH2 WT inh
CC1=Nc2cc(C(=O)N3CCCC3)ccc2Sc2c(C)ccc(C)c21	8.1	1.6%	-4.7%	1.6%	3.98µM*	7.7
COc1cc(OC)c2c(-c3cccc(-c4sccc4C(C)=O)c3)cc(=O)oc2c1	-4.4	-7.3%	23.5%	-15.8%	2.82µM*	-6.6
CCOc1ccc2nc(N3CCC(C(=O)N4CCN(C(=O)c5ccco5)CC4)CC3)sc2c1	-76.6*	-8.7%	9.1%	-3.5%	?	-34.6
O=C(NC1CC1)c1cccc(NC(=O)C2CCN(S(=O)(=O)c3ccccc3C(F)(F)F)CC2)c1	14.0	.	.	.	.	17.6
CCCN(CCC)CCCNC(=S)Nc1ccc2nc(N3CCN(C)CC3)cc(C)c2c1	-108.8*	150.3%	20.5%	-0.1%	?	14.9
CC1CC(=O)Nc2ccccc2N1C(=O)COc1ccccc1C(N)=O (stereo not given)	6.3	.	.	.	.	26.4
CCCCc1nc2cc(C(=O)N3CCC(OC)CC3)ccc2o1	6.1	3.3%	11.9%	-17.1%	7.9%	1.3
CN(C)S(=O)(=O)c1ccc(-c2cn3ccccc3n2)cc1	-23.6	-0.8%	16.2%	-14.9%	.	2.7
CCn1cc(C2=NC(c3ccccc3)CO2)c2ccccc21 (stereo not given)	0.9	-2.8%	6.2%	0.4%	-10.4%	9.2
COc1ccc(S(=O)(=O)N2CCC(n3cnc4cc(C(F)(F)F)ccc43)CC2)cc1	-85.8*	-4.7%	8.6%	-5.0%	3.8%	-87.3*
CCCc1cc(=O)[nH]c(SCC(=O)NCCN2C(=O)CSC2=O)n1	-4.3	3.1%	-1.2%	-3.6%	2.8%	3.9
Cc1ccc(NC(=O)CSc2nnc(COc3ccc(C#N)cc3)n2-c2ccccc2)cc1C	-70.6*	-10.0%	-10.1%	1.4%	-2.1%	-12.6
Cc1cc(Cl)ccc1OC(C)C(=O)Nc1ccc([N+](=O)[O-])cn1 (stereo not given)	-94.3*	-5.4%	8.7%	-13.1%	4.2%	-124.7*
C[C@@H]1CN([C@H](C)CO)C(=O)CCCn2nncc2CO[C@@H]1CN(C)S(=O)(=O)c1ccc(C#N)cc1	-9.1	.	.	.	.	3.5
Cc1[nH]c2ccccc2c1/C=C/C(=O)c1ccccc1	-85.5*	20.6%	25.0%	0.4%	2.7%	-28.1
O=[N+]([O-])c1cccc(COc2ccccc2CN2CCCCC2)c1	?	-2.6%	.	.	-20.2%	2.0
O=C(CN1C(=O)/C(=C/c2ccccc2)SC1=S)N1CCN(CCc2ccccn2)CC1	-22.5	-13.9%	?	0.6%	-14.3%	12.5
COc1ccc([C@]23Cc4cc(C#N)ccc4C(O2)C2=C(CC4(CCCCC4)OC2=O)O3)cc1	.	.	.	-2.6%[15.4 µM]	.	.
COc1ccc(Nc2nc(N)nc(CN3CCN(c4ccc(F)cc4)CC3)n2)cc1	-77.0*	-2.9%	-4.2%	0.0%	-8.3%	46.8
COC(=O)c1ccc(CSc2nnc(-c3ccncc3)n2Cc2ccccc2)o1	-172.8*	-2.7%	-1.9%	0.5%	-5.8%	-199.0*
Cn1cc(Cl)c(C(=O)OCC(=O)c2ccccc2)n1	5.4	-3.2%	17.5%	0.4%	1.0%	-8.4
CN(C)c1ccc(C=c2c3ccccc3n3c2cc(-c2ccccc2)[n+]3C)cc1	14.6	?	.	.	-4.8%	2.9
COc1ccc(CN2C3CCCC2CC(NC(=O)Nc2ccccc2)C3)cc1 (stereo not given)	-39.7	-1.3%	4.4%	-1.9%	4.0%	-35.6
O=C(/C=C/c1ccc(O)c(O)c1)OC(Cc1ccc(O)c(O)c1)C(=O)O (stereo not given)	0.8	9.8%	.	-2.9%	5.6%	-0.5
CC(CN1CCOCC1)OC(=O)c1ccc2c(c1)OCCO2 (stereo not given)	19.7	-0.5%	?	1.3%	0.3%	-261.6*
COc1cc(C(=O)NCc2cc(C)nc3ccccc23)cc(OC)c1OC	6.5	-3.2%	2.4%	-0.3%	0.0%	0.3
COc1ccc(C(C)C)cc1S(=O)(=O)Nc1cccnc1	-2.8	.	.	.	.	-8.4
